We go through 14 compounds from PubChem BioAssay.

The source made the active and inactive calls.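 Rule for the calls, unless noted: active = visual image review flags a hit and inhibition of aggregation exceeds 20%; inconclusive = visual hit but inhibition at or below 20%; inactive = no hit on visual image review.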

A short description of assay [1]: inhibitors of TNFa-induced NFkB p65 translocation, primary screen, imaging, HUVEC, MLSMR starter and 10KST1 sets (AID 438;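 active = inhibition above 20% together with a positive visual image hit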;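 note: compound added about 3h40 before a 20 min TNFalpha stimulation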;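 for inhibition: signal is the nuclear over cytoplasmic p65 intensity ratio per well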). The conditions noted are these: HUVEC TNFa-induced p65 nuclear translocation; cell count: measured here: nuclei count (cytotoxicity indicator), at 2.08 µM; inhibition: at 2 µM, stronger effect = higher value, 0% TNFa-plus-vehicle, 100% no-TNFa wells.
Assay [2] can be described thus: reduction of polyQ htt aggregates in cells – imaging, exon1htt(103Q)mCFP cells, high-content imaging, primary screen (AID 483).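 For nuclei count: percent of the per-plate median nuclei count of sample wells.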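 Note: compound exposure lasted 3 days before fixation.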 Conditions: exon1htt(103Q)mCFP cell line, aggregate imaging, at 2 µM; inhibition of aggregation: stronger effect = higher value; nuclei count: measured here: cell count, toxicity.
Assay [3] is described as follows: endothelial E-selectin expression blockers – imaging, HUVEC, immunofluorescence, MLSMR starter and 10KST1 sets, primary screen (AID 487;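 active = visually confirmed hit in the image check and inhibition above 20%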;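 for inhibition: signal is fraction of cell area covered by stained E-selectin grains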;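 for nuclei count: 100% = median nuclei count of all wells on the same plate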). Conditions: HUVEC TNFalpha-induced E-selectin immunofluorescence imaging, at 2 µM; inhibition: stronger effect = higher value; nuclei count: measured here: cell number, toxicity.
Assay [4] has as its target Voltage-gated potassium channel subunit beta-2 (Rattus norvegicus) (UniProt P62483). The assay can be described thus: inhibitors of rat Kvbeta2 reductase activity – biochemical, NADPH fluorescence, primary screen (AID 622;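 active = fluorescence slope higher than the sample average by over 3 SD, cut at about -0.22 in these data, passing the limit was not always enough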;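 note: slope of raw intensity against log time taken from 70 to 1610 s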). Conditions: recombinant KvBeta, 4-cyanobenzaldehyde reduction, at 10 µM, stronger effect = higher value.
For assay [5] the target is unchanged. The experiment in a line: enhancers of rat Kvbeta2 NADPH turnover – biochemical, NADPH fluorescence, primary screen (AID 623;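 active = NADPH fluorescence slope more negative than the mean of all samples by about 3 SD, 99.7% confidence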;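 note: fluorescence intensity change per second fitted from 20 to 320 s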). The conditions noted are these: Recombinant KvBeta, NADPH fluorescence decrease slope, 10 min; at 10 µM; stronger effect = lower value.
Assay [6] addresses Alpha-2C adrenergic receptor (Homo sapiens) (UniProt P18825). The assay can be described thus: compounds altering alpha2C-coupled GIRK flux – cell-based, HEK293 alpha2C/GIRK1/2, thallium flux, primary screen (AID 624;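 active = fluorescence slope after compound addition differing from the mean of all screened samples at 99.7% confidence, in either direction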;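 note: slope of fluorescence ratio to pre-addition baseline per second over 15 to 24 s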). Conditions: thallium flux BTC fluorescence, at 10 µM, actives lie on both sides.
A short description of assay [7]: blockers of RIG-like receptor reporter activation – cell-based, Sendai virus stimulus, luciferase, 10K MLSCN set, TLR/RLR signaling modifier project, primary screen (AID 602276;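 active = inhibition at or above 50% at 10 µM; inactive = inhibition below 50%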;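 note: firefly luciferase from ISG56 promoter only with Renilla not read in this screen; 0% = Sendai virus plus DMSO and 100% = medium plus DMSO without virus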). Conditions: HEK293 RL24 IRF3 luciferase reporter, at 10 µM, stronger effect = higher value.
Assay [8] can be described thus: TLR3 IRF3 reporter activation blockers – cell-based, poly I:C stimulus, luciferase, 10K MLSCN set, primary screen (AID 602277;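 active = inhibition of the reporter signal at or above 50%; inactive = inhibition below 50%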). The conditions noted are these: HEK293-TLR3 RL24 IRF3 luciferase reporter, at 10 µM, stronger effect = higher value. (In general: In a reporter assay the amount or activity of a reporter protein is the signal.)

Chain of Alpha-2C adrenergic receptor (Homo sapiens) (P18825 whole entry, looked up): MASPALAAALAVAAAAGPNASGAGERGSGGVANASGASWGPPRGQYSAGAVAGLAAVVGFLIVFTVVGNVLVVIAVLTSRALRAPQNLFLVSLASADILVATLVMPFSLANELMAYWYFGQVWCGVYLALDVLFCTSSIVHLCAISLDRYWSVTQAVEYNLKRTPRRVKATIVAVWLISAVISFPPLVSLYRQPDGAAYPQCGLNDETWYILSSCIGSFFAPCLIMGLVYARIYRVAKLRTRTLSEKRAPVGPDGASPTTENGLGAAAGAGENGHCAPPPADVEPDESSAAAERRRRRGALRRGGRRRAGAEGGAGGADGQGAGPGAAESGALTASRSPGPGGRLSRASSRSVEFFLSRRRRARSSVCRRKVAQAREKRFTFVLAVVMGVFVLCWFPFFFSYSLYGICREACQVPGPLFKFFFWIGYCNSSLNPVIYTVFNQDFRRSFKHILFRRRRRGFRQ
Chain of Voltage-gated potassium channel subunit beta-2 (Rattus norvegicus) (P62483 whole entry, looked up): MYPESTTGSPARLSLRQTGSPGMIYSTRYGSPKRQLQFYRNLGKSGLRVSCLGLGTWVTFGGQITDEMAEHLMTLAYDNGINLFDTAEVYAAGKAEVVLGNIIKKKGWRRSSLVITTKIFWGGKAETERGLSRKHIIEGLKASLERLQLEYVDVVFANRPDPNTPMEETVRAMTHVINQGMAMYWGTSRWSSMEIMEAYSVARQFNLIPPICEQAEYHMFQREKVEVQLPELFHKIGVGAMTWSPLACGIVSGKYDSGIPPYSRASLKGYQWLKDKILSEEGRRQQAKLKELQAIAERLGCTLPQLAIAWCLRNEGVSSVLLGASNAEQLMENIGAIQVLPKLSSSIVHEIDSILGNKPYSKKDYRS

As usually defined, the inhibition is the relative decrease from the control value, in per cent. As for `O=C(CSc1nnc(Cc2cc(=O)[nH]c(=O)[nH]2)n1-c1ccccc1)NCC1CCCO1` (centres undefined), the cell count in assay [1] amounted to 398. Also, the inhibition in assay [1] was 1.1% (inactive); in assay [3], 5.7% (inactive); in assay [7] it was 10.3% (inactive); in assay [8], 21.2% (inactive). For the same compound, the inhibition of aggregation in assay [2] was -3.9% (inactive). Further, the figures for the nuclei count in assay [2] and in assay [3] were 110% and 102%, respectively. Besides, the fluorescence slope in assay [4] was -0.373 (inactive). Further, in assay [5], the NADPH fluorescence slope is 3.5e-05 (inactive). In assay [6], the slope is 0.00598 (inactive).

For `Cc1ccccc1-n1c(Cn2c(=O)sc3ccccc32)nnc1SCC(=O)N1CCCC1`, in assay [1], the cell count is 652. Also, the inhibition in assay [1] was 8.7% (inactive); in assay [3], -36.1% (inactive); in assay [7], 12.7% (inactive); in assay [8] it was 10.7% (inactive). Further, the inhibition of aggregation in assay [2] was 13.1% (inactive). Besides, the figures for the nuclei count in assay [2] and in assay [3] were 112% and 120%, respectively. The fluorescence slope in assay [4] is -0.547 (inactive). Moreover, the NADPH fluorescence slope in assay [5] was -3.9e-05 (inactive). Also, the slope in assay [6] is 0.00766 (inactive).

For `Cc1cc(=O)oc2c1c(C)nn2-c1ccc(C(=O)OC(C)C)cc1`, the cell count in assay [1] came out at 741. Moreover, the inhibition is -2.9% (inactive) in assay [1], -67.2% (inactive) in assay [3], 8% (inactive) in assay [7] and 26.1% (inactive) in assay [8]. For the same compound, the inhibition of aggregation in assay [2] was -39.6% (inactive). Also, the nuclei count in assay [2] and in assay [3] was 106% in each case. Besides, the fluorescence slope in assay [4] was -0.529 (inactive). The NADPH fluorescence slope in assay [5] is -1.2e-05 (inactive). Moreover, the slope in assay [6] is 0.00612 (inactive).

Consider `Cc1nc2ccc(S(=O)(=O)NCC(=O)N3CCc4ccccc4C3)cc2s1`, for which the cell count in assay [1] came to 439. Further, the inhibition in assay [1] is 2.7% (inactive); in assay [3] it was -4.9% (inactive); in assay [7], -4.3% (inactive); in assay [8], -28.9% (inactive). For the same compound, the inhibition of aggregation in assay [2] was 1.5% (inactive). For the same compound, the nuclei count in assay [2] amounted to 91.2%; in assay [3], 119%. Besides, the fluorescence slope in assay [4] was -0.563 (inactive). Further, the NADPH fluorescence slope in assay [5] is 3.2e-05 (inactive). Besides, in assay [6], the slope is 0.00627 (inactive).

On to `COc1ccc(S(=O)(=O)N2CCC(C(=O)c3ccc4c(c3)OCCO4)CC2)cc1`, for which the cell count in assay [1] turned out to be 298. The inhibition in assay [1] was -0.7% (inactive); in assay [3], -51.9% (inactive); in assay [7] it was -3.88% (inactive); in assay [8] it was 12.1% (inactive). Further, in assay [2], the inhibition of aggregation is 14.2% (inactive). Further, the nuclei count in assay [2] was 157%; in assay [3], 119%. For the same compound, in assay [4], the fluorescence slope was -0.461 (inactive). For the same compound, the NADPH fluorescence slope in assay [5] was -8e-05 (inactive). Further, the slope in assay [6] was 0.00739 (inactive).

Regarding `O=C(CS(=O)CC(=O)Nc1cccc2c1CCCC2)Nc1ccc(F)cc1` (centres undefined), in assay [1], the cell count was 210. Besides, the inhibition in assay [1] was 2.1% (inactive); in assay [3] it was 26.9% (inactive); in assay [7] it was 12.7% (inactive); in assay [8] it was 18.9% (inactive). Besides, the inhibition of aggregation in assay [2] is -8.6% (inactive). The results for the nuclei count in assay [2] and in assay [3] were 84.1% and 80.2%, respectively. The fluorescence slope in assay [4] is -0.621 (inactive). Moreover, the NADPH fluorescence slope in assay [5] was 1e-05 (inactive). In addition, the slope in assay [6] was 0.00343 (inactive).

For the compound `Cc1ccc(CCC(=O)Nc2ccc(S(N)(=O)=O)cc2)o1`, the cell count in assay [1] is 543. Moreover, the inhibition in assay [1] was 0% (inactive); in assay [3], -67.7% (inactive); in assay [7], -2.49% (inactive); in assay [8], 2.2% (inactive). In addition, the inhibition of aggregation in assay [2] is -16.3% (inactive). In addition, the figures for the nuclei count in assay [2] and in assay [3] were 111% and 99.7%, respectively. Moreover, the fluorescence slope in assay [4] was -0.614 (inactive). Besides, the NADPH fluorescence slope in assay [5] is 5.3e-06 (inactive). Besides, in assay [6], the slope is 0.00583 (inactive).

In the case of `Cc1ccc(S(=O)(=O)NC(C)C(=O)Nc2ccc(C(N)=O)cc2)cc1` (centres undefined), in assay [1], the cell count was 707. Besides, the inhibition was 1.6% (inactive) in assay [1], -22.5% (inactive) in assay [3], -2.81% (inactive) in assay [7] and 2.56% (inactive) in assay [8]. Besides, in assay [2], the inhibition of aggregation is 1.1% (inactive). The nuclei count in assay [2] is 77.4%; in assay [3], 105%. Moreover, in assay [4], the fluorescence slope is -0.521 (inactive). In assay [5], the NADPH fluorescence slope was 1.6e-05 (inactive). Besides, in assay [6], the slope was 0.0049 (inactive).

As for `CCCCSCCCNC(=O)CS(=O)Cc1nc(-c2cccc(C)c2)oc1C` (centres undefined), in assay [1], the cell count is 527. Also, the inhibition was -9.6% (inactive) in assay [1], -27.5% (inactive) in assay [3], 10.8% (inactive) in assay [7] and 10.7% (inactive) in assay [8]. For the same compound, in assay [2], the inhibition of aggregation was -1.1% (inactive). The values for the nuclei count in assay [2] and in assay [3] were 107% and 113%, respectively. Moreover, the fluorescence slope in assay [4] was -0.308 (inactive). Also, the NADPH fluorescence slope in assay [5] was 1.3e-05 (inactive). Besides, in assay [6], the slope was -0.000762 (active).

Consider `COC(=O)c1ccccc1NC(=O)CC(NCc1ccccc1)C(=O)O` (centres undefined), for which the cell count in assay [1] was found to be 619. Moreover, the inhibition was -5% (inactive) in assay [1], -21.4% (inactive) in assay [3], -10.8% (inactive) in assay [7] and 16.2% (inactive) in assay [8]. Further, the inhibition of aggregation in assay [2] is -34.3% (inactive). In addition, the nuclei count in assay [2] amounted to 124%; in assay [3], 116%. Besides, in assay [4], the fluorescence slope is -0.418 (inactive). Moreover, the NADPH fluorescence slope in assay [5] was -8.7e-06 (inactive). Also, in assay [6], the slope is 0.00289 (inactive).

As to `Cc1ccc(S(=O)(=O)N2CCN(CCO)CC2)cc1-c1nnc2c3ccccc3c(C)nn12`, the cell count in assay [1] was 357. For the same compound, the inhibition in assay [1] was -0.4% (inactive); in assay [3] it was 8.6% (inactive); in assay [7] it was 3.73% (inactive); in assay [8], 9.83% (inactive). Moreover, in assay [2], the inhibition of aggregation was -26.9% (inactive). Also, the nuclei count came to 102% in assay [2] and 81% in assay [3]. In assay [4], the fluorescence slope was -0.609 (inactive). Moreover, the NADPH fluorescence slope in assay [5] was -1.7e-05 (inactive). Further, the slope in assay [6] is 0.00417 (inactive).

As to `CCOc1ccc(OCC)c(NC(=O)CCCN2C(=O)c3cccnc3C2=O)c1`, the cell count in assay [1] turned out to be 408. For the same compound, the inhibition in assay [1] is 5.3% (inactive); in assay [3], 42.2% (inactive); in assay [7] it was -17.2% (inactive); in assay [8] it was -8.59% (inactive). For the same compound, the inhibition of aggregation in assay [2] is 15.7% (inactive). The nuclei count in assay [2] was determined as 93.7%; in assay [3] it was 102%. Further, the fluorescence slope in assay [4] was -0.583 (inactive). Further, in assay [5], the NADPH fluorescence slope was -3.8e-05 (inactive). Besides, the slope in assay [6] is 0.00505 (inactive).

As to `COc1cc(OC)c(C2C(C#N)=C(N)OC3=C2C(=O)CC(C)(C)C3)cc1OC` (centres undefined), the cell count in assay [1] stood at 407. In addition, the inhibition was -2.7% (inactive) in assay [1], -27.1% (inactive) in assay [3], -2.62% (inactive) in assay [7] and 5.85% (inactive) in assay [8]. In addition, the inhibition of aggregation in assay [2] is 22.2% (inactive). Also, the nuclei count in assay [2] turned out to be 88.4%; in assay [3], 104%. Besides, in assay [4], the fluorescence slope was -0.501 (inactive). Besides, the NADPH fluorescence slope in assay [5] is -3.5e-05 (inactive). Further, the slope in assay [6] is 0.00648 (inactive).

For `CCN(CC)Cc1csc(C(N)=O)c1`, the cell count in assay [1] turned out to be 617. In addition, the inhibition was -1.2% (inactive) in assay [1], -26% (inactive) in assay [3], 5.97% (inactive) in assay [7] and 23.4% (inactive) in assay [8]. Moreover, the inhibition of aggregation in assay [2] is 0.5% (inactive). Also, the results for the nuclei count in assay [2] and in assay [3] were 102% and 83%, respectively. Besides, in assay [4], the fluorescence slope is -0.612 (inactive). In addition, in assay [5], the NADPH fluorescence slope is -6.9e-06 (inactive). In addition, the slope in assay [6] is 0.00652 (inactive).
